In the supplement of paper PMC10849652:
The full data set covers some 7,900 targets. This sample favours those with a hit. About 0.6% of all pairs of compound and target were hits. Values without a mark were called inactive.

How the values were obtained:
Experiment in all cases: log2 fold change, soluble protein after heating vs DMSO (PISA); higher = thermal stabilisation; K562 cells, 10 uM, 30 min; active = over 0.2 and 3.5 SD of the protein, either way, in both replicates (recomputed)
[1] = compound: Cc1ccc(NC(=O)c2ccc(CN3CC[C@H](N(C)C)C3)c(C(F)(F)F)c2)cc1Nc1nccc(-c2cncnc2)n1 [bafetinib]
Summary of the method: (§1)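 Aliquots of K562 cells (2×10^6 cells/mL) treated with 10 μM compound for 30 min were heated for 3 min over 48°C-58°C. After pooling and extraction in PBS with 0.5% NP-40 at 4°C, soluble protein from a 21,000xg, 90 min spin was quantified by TMTpro 16plex LC-MS/MS with channel sums equalised. Thermal stability is expressed against control samples, from duplicates, as a log2 fold change.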

[2] = compound: Cc1cccc(CC(=O)N2CCc3c2ccc(-c2cn(C)c4ncnc(N)c24)c3F)n1
Summary of the method: as §1

[3] = compound: Cc1cn(-c2cc(NC(=O)c3ccc(C)c(Nc4nccc(-c5cccnc5)n4)c3)cc(C(F)(F)F)c2)cn1 [nilotinib]
Summary of the method: as §1

[4] = compound: Cc1nc(Nc2n[nH]c3c2CN(C(=O)N[C@H](CN(C)C)c2ccccc2)C3(C)C)c2sccc2n1
Summary of the method: as §1

[5] = compound: Cc1nc(Nc2ncc(C(=O)Nc3c(C)cccc3Cl)s2)cc(N2CCN(CCO)CC2)n1 [dasatinib]
Summary of the method: as §1

[6] = compound: Cc1ncc(-c2ccnc(Nc3ccc(S(C)(=O)=O)cc3)n2)n1C(C)C
Summary of the method: as §1

[7] = compound: Cn1cc(-c2ccc3c(c2)CCN3C(=O)Cc2cccc(C(F)(F)F)c2)c2c(N)ncnc21
Summary of the method: as §1

[8] = compound: Cn1cc(-c2ccc3nnc(C(F)(F)c4ccc5ncccc5c4)n3n2)cn1
Summary of the method: as §1

[9] = compound: Cn1cncc1[C@@](N)(c1ccc(Cl)cc1)c1ccc2c(c1)c(-c1cccc(Cl)c1)cc(=O)n2C [tipifarnib]
Summary of the method: as §1

[10] = compound: FC(F)(F)c1ccc(/C=C/c2nc(COc3ccc(CCCCn4ccnn4)cc3)co2)cc1 [mubritinib]
Summary of the method: as §1

[11] = compound: NC(=O)Nc1cc(-c2cccc(F)c2)sc1C(=O)N[C@H]1CCCNC1
Summary of the method: as §1

[12] = compound: NC(=O)c1cnc(N[C@@H]2CCCC[C@@H]2N)nc1Nc1cccc(-n2nccn2)c1
Summary of the method: as §1

[13] = compound: NC1(c2ccc(-c3nc4ccn5c(=O)[nH]nc5c4cc3-c3ccccc3)cc2)CCC1
Summary of the method: as §1

[14] = compound: NCC(=O)Nc1ccc(-n2nc(C(F)(F)F)cc2-c2ccc3c(ccc4ccccc43)c2)cc1
Summary of the method: as §1

[15] = compound: Nc1ccccc1NC(=O)c1ccc(CNC(=O)OCc2cccnc2)cc1 [entinostat]
Summary of the method: as §1

[16] = compound: O=C(CCCCCCC(=O)Nc1ccccc1)NO [vorinostat]
Summary of the method: as §1

[17] = compound: O=C(CCCCCCNC(=O)c1cnc(N(c2ccccc2)c2ccccc2Cl)nc1)NO [citarinostat]
Summary of the method: as §1

[18] = compound: O=C(O)c1ccc2c(c1)nc(Nc1cccc(Cl)c1)c1ccncc12 [silmitasertib]
Summary of the method: as §1

[19] = compound: O=C1NC(=O)C(c2cnc3ccccn23)=C1c1cn2c3c(cc(F)cc13)CN(C(=O)N1CCCCC1)CC2
Summary of the method: as §1

[20] = compound: c1cc(OCCN2CCCCC2)cc(-c2n[nH]c3ccc(-c4nnc[nH]4)cc23)c1
Summary of the method: as §1

Sequence of UniProt Q9BRX2 (Q9BRX2 whole entry, looked up): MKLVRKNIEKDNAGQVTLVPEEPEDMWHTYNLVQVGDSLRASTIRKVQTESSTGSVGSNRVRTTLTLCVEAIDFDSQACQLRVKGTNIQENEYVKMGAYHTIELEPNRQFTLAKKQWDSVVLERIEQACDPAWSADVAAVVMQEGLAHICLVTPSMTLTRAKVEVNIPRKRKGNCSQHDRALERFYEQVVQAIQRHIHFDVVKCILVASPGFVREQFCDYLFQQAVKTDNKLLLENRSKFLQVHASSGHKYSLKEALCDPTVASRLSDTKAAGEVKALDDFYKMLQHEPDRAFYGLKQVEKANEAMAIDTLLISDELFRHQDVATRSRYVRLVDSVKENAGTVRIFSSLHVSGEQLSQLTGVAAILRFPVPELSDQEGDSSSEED
Sequence of UniProt P31321 (P31321 whole entry, looked up): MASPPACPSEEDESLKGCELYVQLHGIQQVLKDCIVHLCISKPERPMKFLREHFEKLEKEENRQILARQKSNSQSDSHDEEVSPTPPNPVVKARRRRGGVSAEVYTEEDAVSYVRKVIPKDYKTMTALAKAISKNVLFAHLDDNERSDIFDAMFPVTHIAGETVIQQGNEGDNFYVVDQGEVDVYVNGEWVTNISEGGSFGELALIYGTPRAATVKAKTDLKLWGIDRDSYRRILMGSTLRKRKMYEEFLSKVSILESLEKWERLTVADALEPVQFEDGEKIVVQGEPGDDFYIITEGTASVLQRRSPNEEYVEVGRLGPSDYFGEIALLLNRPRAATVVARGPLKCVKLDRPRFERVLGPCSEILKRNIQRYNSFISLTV
Sequence of UniProt P62333 (P62333 whole entry, looked up): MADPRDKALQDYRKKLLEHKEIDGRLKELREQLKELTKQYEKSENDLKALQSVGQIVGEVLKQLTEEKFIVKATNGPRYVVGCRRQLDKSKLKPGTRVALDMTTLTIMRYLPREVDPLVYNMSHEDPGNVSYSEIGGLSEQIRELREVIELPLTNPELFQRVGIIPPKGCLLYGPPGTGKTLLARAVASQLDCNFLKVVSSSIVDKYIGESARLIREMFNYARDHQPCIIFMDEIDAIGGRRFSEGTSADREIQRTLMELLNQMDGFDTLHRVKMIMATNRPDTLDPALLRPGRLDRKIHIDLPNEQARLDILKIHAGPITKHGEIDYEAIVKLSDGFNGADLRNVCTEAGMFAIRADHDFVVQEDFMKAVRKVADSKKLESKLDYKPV
Sequence of UniProt Q92871 (Q92871 whole entry, looked up): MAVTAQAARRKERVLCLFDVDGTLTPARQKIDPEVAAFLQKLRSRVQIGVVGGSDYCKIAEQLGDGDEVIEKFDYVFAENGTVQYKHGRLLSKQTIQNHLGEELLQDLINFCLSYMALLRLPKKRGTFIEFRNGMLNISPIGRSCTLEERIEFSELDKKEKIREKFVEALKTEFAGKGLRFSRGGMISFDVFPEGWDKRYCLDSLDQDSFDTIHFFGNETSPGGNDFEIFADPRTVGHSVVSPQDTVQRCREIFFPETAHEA
Sequence of UniProt P50336 (P50336 whole entry, looked up): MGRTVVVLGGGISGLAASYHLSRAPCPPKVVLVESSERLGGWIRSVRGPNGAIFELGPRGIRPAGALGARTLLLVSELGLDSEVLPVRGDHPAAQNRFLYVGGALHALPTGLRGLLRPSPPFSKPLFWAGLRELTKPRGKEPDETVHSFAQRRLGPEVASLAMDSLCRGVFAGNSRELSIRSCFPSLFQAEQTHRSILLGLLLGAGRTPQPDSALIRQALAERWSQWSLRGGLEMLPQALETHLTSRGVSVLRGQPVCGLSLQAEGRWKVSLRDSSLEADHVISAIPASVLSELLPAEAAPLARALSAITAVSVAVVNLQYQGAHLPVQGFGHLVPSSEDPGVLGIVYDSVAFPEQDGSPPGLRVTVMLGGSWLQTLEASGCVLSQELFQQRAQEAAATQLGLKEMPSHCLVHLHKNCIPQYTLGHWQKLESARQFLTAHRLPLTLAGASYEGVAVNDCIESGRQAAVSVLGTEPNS
Sequence of UniProt Q8N4L2 (Q8N4L2 whole entry, looked up): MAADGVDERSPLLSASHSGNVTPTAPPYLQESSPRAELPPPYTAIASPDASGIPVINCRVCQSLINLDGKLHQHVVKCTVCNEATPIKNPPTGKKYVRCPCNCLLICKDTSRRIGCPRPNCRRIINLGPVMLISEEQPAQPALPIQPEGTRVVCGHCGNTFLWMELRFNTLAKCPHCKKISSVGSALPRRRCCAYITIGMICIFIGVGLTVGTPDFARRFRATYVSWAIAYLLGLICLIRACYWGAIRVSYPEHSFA
Sequence of UniProt O00408 (O00408 whole entry, looked up): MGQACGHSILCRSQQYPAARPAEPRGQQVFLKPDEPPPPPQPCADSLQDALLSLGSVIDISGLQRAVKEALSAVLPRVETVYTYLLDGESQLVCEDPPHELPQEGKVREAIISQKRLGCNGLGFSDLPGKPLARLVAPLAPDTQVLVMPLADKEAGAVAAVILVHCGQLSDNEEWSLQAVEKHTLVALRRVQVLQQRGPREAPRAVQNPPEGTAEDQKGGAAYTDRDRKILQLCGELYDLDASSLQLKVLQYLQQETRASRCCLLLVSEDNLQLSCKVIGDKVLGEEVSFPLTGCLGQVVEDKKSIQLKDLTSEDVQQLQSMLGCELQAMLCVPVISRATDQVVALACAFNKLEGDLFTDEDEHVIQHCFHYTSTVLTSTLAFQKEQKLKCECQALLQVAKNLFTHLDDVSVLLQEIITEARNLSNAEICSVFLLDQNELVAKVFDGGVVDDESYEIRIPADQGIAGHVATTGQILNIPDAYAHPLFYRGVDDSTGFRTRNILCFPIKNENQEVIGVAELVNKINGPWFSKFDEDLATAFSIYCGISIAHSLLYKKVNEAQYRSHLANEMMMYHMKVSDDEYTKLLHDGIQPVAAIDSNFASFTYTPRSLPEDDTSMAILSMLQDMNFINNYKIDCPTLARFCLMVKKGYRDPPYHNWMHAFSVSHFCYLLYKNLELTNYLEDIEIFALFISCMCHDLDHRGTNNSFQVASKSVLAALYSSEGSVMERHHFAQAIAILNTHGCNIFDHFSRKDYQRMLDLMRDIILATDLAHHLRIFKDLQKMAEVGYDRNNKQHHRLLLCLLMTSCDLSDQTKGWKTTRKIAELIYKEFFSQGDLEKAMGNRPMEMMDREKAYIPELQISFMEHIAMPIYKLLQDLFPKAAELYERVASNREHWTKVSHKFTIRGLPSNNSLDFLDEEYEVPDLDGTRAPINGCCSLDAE
Sequence of UniProt P25788 (P25788 whole entry, looked up): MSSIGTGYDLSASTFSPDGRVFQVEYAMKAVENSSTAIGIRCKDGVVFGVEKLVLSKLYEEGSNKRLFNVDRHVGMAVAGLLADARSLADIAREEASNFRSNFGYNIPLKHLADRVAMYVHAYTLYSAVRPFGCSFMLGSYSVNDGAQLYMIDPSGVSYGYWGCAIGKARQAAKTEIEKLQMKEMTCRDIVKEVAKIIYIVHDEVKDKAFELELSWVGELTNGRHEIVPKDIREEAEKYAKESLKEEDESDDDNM
Sequence of UniProt Q14671 (Q14671 whole entry, looked up): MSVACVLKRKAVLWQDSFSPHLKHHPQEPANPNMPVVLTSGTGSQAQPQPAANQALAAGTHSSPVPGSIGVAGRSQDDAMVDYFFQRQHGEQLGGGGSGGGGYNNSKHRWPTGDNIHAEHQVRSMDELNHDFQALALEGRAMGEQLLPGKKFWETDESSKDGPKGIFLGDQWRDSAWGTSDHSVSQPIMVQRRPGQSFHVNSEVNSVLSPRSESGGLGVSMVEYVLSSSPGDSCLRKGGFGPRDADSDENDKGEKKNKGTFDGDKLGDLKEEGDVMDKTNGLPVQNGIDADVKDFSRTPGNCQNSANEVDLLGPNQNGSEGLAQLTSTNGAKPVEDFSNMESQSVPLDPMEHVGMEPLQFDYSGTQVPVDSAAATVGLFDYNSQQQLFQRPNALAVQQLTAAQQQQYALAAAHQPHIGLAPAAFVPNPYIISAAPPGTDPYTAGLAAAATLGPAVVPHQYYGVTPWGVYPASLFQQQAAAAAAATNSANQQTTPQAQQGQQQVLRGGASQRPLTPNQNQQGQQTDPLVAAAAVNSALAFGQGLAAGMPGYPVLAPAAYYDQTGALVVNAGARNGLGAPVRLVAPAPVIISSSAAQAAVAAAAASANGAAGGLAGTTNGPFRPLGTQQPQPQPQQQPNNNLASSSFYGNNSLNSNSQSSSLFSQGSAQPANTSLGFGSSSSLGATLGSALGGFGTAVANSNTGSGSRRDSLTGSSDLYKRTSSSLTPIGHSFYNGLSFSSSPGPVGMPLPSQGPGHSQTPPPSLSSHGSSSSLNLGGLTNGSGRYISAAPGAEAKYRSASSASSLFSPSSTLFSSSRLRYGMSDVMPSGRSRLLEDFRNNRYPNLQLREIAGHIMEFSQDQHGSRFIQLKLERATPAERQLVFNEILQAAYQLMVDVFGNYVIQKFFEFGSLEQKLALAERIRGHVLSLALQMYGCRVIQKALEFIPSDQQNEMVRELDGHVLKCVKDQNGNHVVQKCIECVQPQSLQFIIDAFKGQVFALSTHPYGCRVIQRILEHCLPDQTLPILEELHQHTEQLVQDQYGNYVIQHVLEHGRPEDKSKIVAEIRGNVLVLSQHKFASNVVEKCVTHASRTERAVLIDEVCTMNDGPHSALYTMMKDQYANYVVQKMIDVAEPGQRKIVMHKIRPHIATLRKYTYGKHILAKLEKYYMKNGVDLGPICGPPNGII
Sequence of UniProt Q9Y2Y1 (Q9Y2Y1 whole entry, looked up): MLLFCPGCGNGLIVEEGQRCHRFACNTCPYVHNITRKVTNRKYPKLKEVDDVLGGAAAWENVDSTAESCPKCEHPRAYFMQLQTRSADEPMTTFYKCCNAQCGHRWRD

Target	log2 fold change [1]	log2 fold change [2]	log2 fold change [3]	log2 fold change [4]	log2 fold change [5]	log2 fold change [6]	log2 fold change [7]	log2 fold change [8]	log2 fold change [9]	log2 fold change [10]	log2 fold change [11]	log2 fold change [12]	log2 fold change [13]	log2 fold change [14]	log2 fold change [15]	log2 fold change [16]	log2 fold change [17]	log2 fold change [18]	log2 fold change [19]	log2 fold change [20]
PSMA3 (UniProt P25788)	0.06	0.003	0.041	0.041	0.029	0.008	-0.003	-0.005	0.006	-0.016	0.03	0.022	0.071	0.058	-0.027	-0.029	0.005	-0.002	0.102	-0.056
PMM1 (UniProt Q92871)	-0.2	0.022	-0.606 (active)	-0.152	-0.027	0.003	0.05	0.025	0.134	0.066	0.005	0.006	-0.01	0.002	-0.021	0.113	0.034	-0.005	0.004	-0.012
PELO (UniProt Q9BRX2)	0.068	0.155	-0.021	-0.067	-0.054	-0.02	0.042	0.061	-0.136	-0.111	-0.028	-0.089	-0.098	-0.174	0.058	0.064	0.009	0.054	0.063	-0.057
PGK2 (UniProt P07205)	0.009	-0.036	0.066	0.096	0.11	-0.013	-0.137	-0.029	-0.006	-0.092	-0.056	-0.032	-0.038	-0.134	0.021	-0.056	-0.121	0.172	-0.532 (active)	-0.012
PRKCD (UniProt Q05655)	-0.028	-0.007	0.033	-0.261 (active)	-0.049	-0.021	0.027	0.102	0.008	0.08	-0.086	-0.05	-0.081	-0.031	0.024	0.031	0.006	0.045	-0.06	-0.083
PPOX (UniProt P50336)	-0.031	-0.013	0.494	0.027	0.208	-0.015	0.192	0.086	0.08	0	-0.042	-0.228	-0.182	-0.009	0.04	0.003	0.02	0.158	0.094	0.018
PDE2A (UniProt O00408)	0.021	-0.02	0.023	0.016	-0.103	-0.012	0.063	-0.03	-0.031	-0.051	0.035	-0.008	-0.018	-0.033	-0.082	0.118	-0.032	0.035	-0.052	0.018
PUM1 isoform 3 (UniProt Q14671)	-0.062	0.006	-0.047	-0.066	-0.044	-0.014	0.01	0	-0.015	0.007	0	-0.032	-0.082	-0.015	0.034	0.108	-0.008	0.01	-0.028	-0.007
PRKAR1B (UniProt P31321)	0.132	-0.015	0.062	0.012	-0.013	0.097	0.018	0.126	0.147	-0.286	0.001	0.085	0.129	0.045	-0.015	-0.031	0	0.07	0.024	-0.142
PRKACB isoform 2 (UniProt P22694)	-0.06	0.04	-0.021	0.647 (active)	-0.021	-0.037	-0.013	-0.004	-0.144	0.051	0.078	-0.11	-0.173	-0.02	0.001	0.04	0.015	-0.002	-0.119	-0.065
PPM1G (UniProt O15355)	0.001	0.048	-0.041	-0.05	-0.097	0	0.096	0.117	-0.133	0.105	-0.147	-0.086	-0.018	-0.181	0.017	0.079	0.033	0.031	-0.114	-0.102
POLR3K (UniProt Q9Y2Y1)	-0.006	-0.039	0.035	-0.003	0.098	0.01	-0.02	-0.021	0.033	-0.088	0.045	0.007	0.057	0.057	0.009	-0.003	-0.025	0.013	-0.028	0.025
PIK3CB (UniProt P42338)	-0.075	0.028	-0.084	-0.056	-0.209	0.034	-0.002	0.049	-0.105	0.037	-0.057	-0.106	-0.008	-0.102	0.014	0.001	0.003	-0.053	-0.039	-0.049
PIP4P2 (UniProt Q8N4L2)	-0.083	-0.111	0.013	-0.003	0.055	-0.026	-0.03	0.014	0.024	0.005	0.02	-0.152	-0.373 (active)	-0.024	0.007	0.042	-0.02	0.074	0.082	0.051
PSMC6 (UniProt P62333)	0.069	0.008	-0.029	0.069	0.039	-0.02	-0.068	0.002	0.104	-0.048	0.007	0.015	0.069	0.075	-0.015	-0.005	-0.048	-0.035	0.072	-0.075
POLR2M (UniProt P0CAP2)	-0.029	-0.015	-0.011	0.034	0.055	0.138	-0.051	-0.024	0.035	-0.037	-0.03	0.035	-0.045	-0.085	-0.032	-0.091	-0.019	0.043	0.009	-0.008
